In the library only some 7.9% were active in any assay of this set; here they are far more common.
Lassa entry inh – Lassa virus entry inhibition; Lassa virus pseudotype entry inhibition, cell reporter; Potency, µM (highest dose often 37.9 µM), for the others: top-dose activity change, negative = inhibition, most hits filed as inhibitors; actives 1.2% (n = 300,000); calls by dose curve; tested in HEK293 cells; further: potency means the concentration at half of the fitted maximal effect; nearly all actives have a fitted effect of over 50% in size
Marburg entry inh – Marburg virus entry inhibition | Potency, µM (top dose mostly 37.8 µM), inactives show top-dose activity change, negative = inhibition, hits mostly inhibitors | Marburg virus pseudotyped entry inhibition, cell reporter | AID 540276 | actives 1.8% (n = 300,000); calls by dose curve; tested in HEK293 cells; further: potency means the concentration at half of the fitted maximal effect
FMDV inh – antivirals against foot and mouth disease virus. FMDV antiviral cell-based qHTS. Potency, µM (highest dose often 57.9 µM), inactives show top-dose activity change, negative = inhibition, actives largely listed as inhibitors. actives 1.2% (n = 410,000); calls by dose curve; tested in HEK293T cells; further: read-out not given here; potency means the concentration at half of the fitted maximal effect; nearly all actives have a fitted effect of over 45% in size
HCMV antiviral – blocks human cytomegalovirus replication | activity change, negative = inhibition, % at 57.5 µM | AID 1259415 | actives 4.5% (n = 410,000) | HFF cells, HCMV-luciferase reporter, 72 h; hits give low values; in the data active means activity change below about -60%; inconclusive means no clear call, values can overlap the other calls; inactive means above about -39%
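Two-dose cell screen: HFF monolayers treated with compounds and infected with luciferase-expressing HCMV at 1 PFU/cell, 72 h at 37C, then lysed for luciferase measurement.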
HCV inh – inhibitors of hepatitis C virus infection | Huh7.5.1 HCVcc-Cre infection, luciferase reporter, 44 h | Potency, µM (top dose mostly 41.8 µM), for the others: top-dose activity change, negative = inhibition, hits mostly inhibitors | actives 3.4% (n = 340,000); active means well fitted inhibition curve with a large enough effect; inconclusive means small, poorly fitted or top-dose-only effect, or another doubt; inactive means no such curve, though single readings can be large or run the other way; further: potency means the concentration at half of the fitted maximal effect
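Cells seeded at 1,000/well and cultured 4 h, then compounds added followed by HCVcc-Cre virus (~0.5 moi). After 44 h further culture, luciferase substrate was added, plates held 15 min at room temperature, and luminescence read for 15 sec.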
Active calls of the source: *; [ ] = dose if it differs, or a comment. On the % scale 0 is the no-effect control and ±100 the full control effect.

CC(C)C(=O)COc1c2occc2cc2ccc(=O)oc12 was read as FMDV inh 17%, HCMV antiviral -11 and HCV inh -17%.
Screening CN(Cc1ccccc1)C(=O)c1c[nH]c2ccc(S(=O)(=O)Nc3ccccc3F)cc2c1=O returned Lassa entry inh 8%[46.1 µM], Marburg entry inh 17%[46.1 µM], FMDV inh 13% and HCMV antiviral -2.
CC(C(=O)NCC1CCCCC1)N(C)Cc1ccc(Cl)cc1 (stereo not drawn) was read as Lassa entry inh -3%[46.1 µM], Marburg entry inh inconclusive, FMDV inh -30%, HCMV antiviral -39 and HCV inh -12%.
For COc1cc(CNCc2cccs2)ccc1OCC(=O)NC(C)(C)C the results were Lassa entry inh -3%, Marburg entry inh 9.2µM*, FMDV inh -15%, HCMV antiviral -25 and HCV inh inconclusive.
`COc1ccc(-n2c(CC3C(=O)Nc4ccc(C)cc43)nc3ccccc3c2=O)cc1` (stereo not drawn) gave Lassa entry inh -12%[46.1 µM], Marburg entry inh -7%[46.1 µM], FMDV inh inconclusive and HCMV antiviral 8.
COc1ccc(-n2c(=O)c3c(c4cc(OC)ccc4n3C)n(Cc3cccc(OC)c3)c2=O)cc1 was read as Lassa entry inh 24%[46.1 µM], FMDV inh -10% and HCMV antiviral 2.
For CC(C)=CCc1c(O)cc2oc3c(CC=C(C)C)c(O)c(O)c(CC=C(C)C)c3c(=O)c2c1O the results were FMDV inh 22µM*, HCMV antiviral -101* and HCV inh inconclusive.
For O=C(CC1SC(=O)NC1=O)Oc1ccc(/C=N/NC(=O)c2ccccc2O)cc1 (stereo not drawn) the results were FMDV inh 61%, HCMV antiviral -24 and HCV inh 19%.
`Cc1ccc(-n2c(N)c(C(=O)Nc3c(C)n(C)n(-c4ccccc4)c3=O)c3nc4ccccc4nc32)cc1` gave Lassa entry inh 17%, Marburg entry inh inconclusive, FMDV inh -3%, HCMV antiviral inconclusive and HCV inh 11µM*.
For CN(C)c1ccc(/C=c2\sc3nc(-c4ccccc4)nn3c2=O)cc1 the results were Marburg entry inh 1%.
`O=C(NN=C(c1ccccc1)c1ccccn1)c1ccccc1` gave Lassa entry inh inconclusive, Marburg entry inh 6.3µM*, FMDV inh -14%, HCMV antiviral -98* and HCV inh 2.5µM*.
Cc1ccc(C(CNS(=O)(=O)c2cc(F)ccc2F)N2CCN(C)CC2)cc1 (stereo not drawn) was read as Lassa entry inh -15%, Marburg entry inh inconclusive, FMDV inh -10%, HCMV antiviral -15 and HCV inh inconclusive.
COc1cccc(C(=O)Nc2cccc(-c3nnc(-c4ccco4)o3)c2)c1 was read as Lassa entry inh inconclusive, Marburg entry inh inconclusive, FMDV inh 14µM*, HCMV antiviral inconclusive and HCV inh 22µM*.
`COc1ccc(OC2CCN(S(=O)(=O)c3ccc(C(C)=O)cc3)CC2)cc1` gave FMDV inh -21%, HCMV antiviral -63* and HCV inh 13µM*.
`CCN1C(=NCCc2cccnc2)NC(CCc2ccccc2)C(C(=O)OC)=C1C` (stereo not drawn) gave Marburg entry inh 38%[14.2 µM].
Screening COc1cccc(-c2noc(C3CC(=O)N(c4ccc(F)cc4)C3)n2)c1OC (stereo not drawn) returned Lassa entry inh 1%[46.1 µM], FMDV inh -19% and HCMV antiviral 6.
Screening Cc1cc(C)c2c(n1)nn1c(NCCOCCO)cc(C)nc21 returned Lassa entry inh 0%, Marburg entry inh 4%, FMDV inh 1%, HCMV antiviral -11 and HCV inh 5%.
For COc1cc(C(=O)OCCN2CCOCC2)cc(OC)c1OC the results were Lassa entry inh 9%, Marburg entry inh -1%, HCMV antiviral 48 and HCV inh 15%.
For Cc1n[nH]c2c([N+](=O)[O-])c(=O)[nH]c(=O)n12 the results were Lassa entry inh 17%, Marburg entry inh inconclusive, FMDV inh 2%, HCMV antiviral -71* and HCV inh -4%.
Screening CCCn1c(N)c(C(=O)CSc2nc(C)cs2)c(=O)n(C)c1=O returned Lassa entry inh -24%, Marburg entry inh 10µM*, FMDV inh 0%, HCMV antiviral -39 and HCV inh inconclusive.
`CC(=O)Nc1ccc(NC(=O)C/C(C)=N/NC(=O)COc2cc(C)c(Br)cc2Br)cc1` gave Lassa entry inh 14%[46.1 µM], Marburg entry inh inconclusive, FMDV inh -3%, HCMV antiviral -3 and HCV inh 12%.
COc1ccc(/C(O)=C2\C(=O)C(=O)N(CCN(C)C)[C@H]2c2cccc(OC)c2OC)cc1 was read as Marburg entry inh -16%.
`COc1ccc(C(=O)/C=C/c2ccccc2)c(OC)c1` gave FMDV inh -17%, HCMV antiviral -68* and HCV inh -1%.
For CCC(C(=O)NCCc1ccc(SC)cc1)n1nc(C)c2c(C)n(-c3ccc(C)cc3)nc2c1=O (stereo not drawn) the results were Lassa entry inh inconclusive, FMDV inh inconclusive and HCMV antiviral -80*.
For O=C(Nc1ccc(N2CCN(Cc3ccccc3)CC2)cc1)c1ccco1 the results were Lassa entry inh -7%, Marburg entry inh -23%, FMDV inh 6%, HCMV antiviral -82* and HCV inh 2%.
COc1ccc2[nH]c(=O)c3c(c2c1)OC(C)(C)C=C3 was read as Lassa entry inh -14%, Marburg entry inh -6%, FMDV inh -24%, HCMV antiviral -96* and HCV inh -9%.
`CCOC(=O)NN=C1C[C@@H](O)[C@@H](O)[C@@H]2[C@H]3C(=O)N(CC)C(=O)[C@@H]3CC[C@@H]12` gave Lassa entry inh inconclusive and Marburg entry inh 8%[14.2 µM].
Screening CCCCCNC(=O)C(C1CC1)n1c(=O)c(-c2ccccc2)nc2ccccc21 (stereo not drawn) returned FMDV inh 0% and HCMV antiviral -69*.
Screening O=c1[nH]c2cccnc2n1Cc1ccccc1 returned Lassa entry inh 7%, Marburg entry inh 1%, FMDV inh 12%, HCMV antiviral -9 and HCV inh 3%.
COc1ccc(N/C(C)=C/C(=O)c2ccccc2)cc1 was read as Lassa entry inh 18%, Marburg entry inh 3%, FMDV inh 5%, HCMV antiviral -11 and HCV inh 10µM*.
Screening Cc1cccc(-c2nc(C)c(CCNC(=O)C(=O)Nc3cccc(Cl)c3C)s2)c1 returned Lassa entry inh 3%[46.1 µM], FMDV inh 7% and HCMV antiviral -2.
COC(=O)c1ccc(NC(=O)CC2C(=O)N(c3ccc(Cl)cc3)C(=O)N2Cc2cccs2)cc1 (stereo not drawn) was read as Lassa entry inh -22%[46.1 µM], FMDV inh -10% and HCMV antiviral -14.
For CC1CCN(S(=O)(=O)c2ccc3c(c2)c(=O)c(C(=O)N2CCN(c4cccc(Cl)c4)CC2)cn3C)CC1 the results were Lassa entry inh 23%[46.1 µM], Marburg entry inh 12%[46.1 µM], FMDV inh -23% and HCMV antiviral 8.
Screening CCCCOc1ccc(C(=O)NNC(=O)c2cnccn2)cc1OC returned Lassa entry inh inconclusive, Marburg entry inh inconclusive, FMDV inh -7%, HCMV antiviral inconclusive and HCV inh 13µM*.

Screening results from PubChem.
